Screening results as filed in PubChem BioAssay.
CHT allo act – allosterically activates the human high affinity choline transporter; Q9GZV3; CHT-expressing cells, membrane potential dye, choline EC20; active compounds read high; LV-AA mutant CHT in HEK293 cells; B-score at 10 µM; actives 0.49% (n = 310,000);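 active = initial fluorescence not abnormally high and integrated response B-score, plate-corrected, over 3 SD above library mean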
Target sequence (Q9GZV3 whole entry, looked up): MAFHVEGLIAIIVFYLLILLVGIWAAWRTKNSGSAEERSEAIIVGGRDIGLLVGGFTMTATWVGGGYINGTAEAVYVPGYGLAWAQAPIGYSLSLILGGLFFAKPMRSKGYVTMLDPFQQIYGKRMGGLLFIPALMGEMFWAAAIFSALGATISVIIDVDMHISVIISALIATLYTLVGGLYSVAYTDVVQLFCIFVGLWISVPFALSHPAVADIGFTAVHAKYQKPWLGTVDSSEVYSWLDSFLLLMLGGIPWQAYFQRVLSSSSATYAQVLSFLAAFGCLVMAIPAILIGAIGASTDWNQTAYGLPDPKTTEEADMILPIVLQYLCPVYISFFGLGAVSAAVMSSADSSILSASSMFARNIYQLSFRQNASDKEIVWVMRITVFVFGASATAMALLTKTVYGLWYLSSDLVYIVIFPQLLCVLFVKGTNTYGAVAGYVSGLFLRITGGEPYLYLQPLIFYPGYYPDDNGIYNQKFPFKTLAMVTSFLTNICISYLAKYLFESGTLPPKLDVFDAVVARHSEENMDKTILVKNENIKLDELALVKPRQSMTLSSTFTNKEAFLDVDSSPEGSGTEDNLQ
Mot1-301 SUMO – SUMOylation pathway inhibition by Mot1-301 growth rescue. S. cerevisiae Mot1-301 growth rescue, ATP luminescence, 38.5C; percent above DMSO median, 100 means doubled. growth rescue, % at 18.8 µM. actives 1% (n = 320,000);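 active = every valid replicate shows activation above 250% relative to neutral control wells; inactive = the rest, any valid replicate at or below 250%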;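 also: OY570 slx delta 5 strain wells were the positive control but not used for scaling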
CHT block – inhibitors of human choline transporter CHT; Q9GZV3; CHT-expressing cells, membrane potential dye, choline response; active compounds read low; actives 0.86% (n = 310,000); B-score at 10 µM;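 active = B-score over 3 SD under the library average, and starting fluorescence ratio not unusually high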;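 also: choline stimulus applied at its EC90 after an EC20 pre-addition; B-score computed on integrated fluorescence ratio after choline addition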
NALP1 yeast inh – blocks the NALP1 inflammasome reconstituted in yeast; inhibition, % at 10 µM; actives 0.61% (n = 280,000); S. cerevisiae NALP1/ASC/caspase-1 growth, X-gal OD620, 72 h; AID 2071; in the data active = inhibition mostly above about 24%, no sharp cut-off; inactive = mostly below about 32%
A1 inh – inhibitors of the anti-apoptotic protein A1, read as caspase activation; AID 2462; caspase activation, % (test concentration not listed); MEF A1-2A-BIM cells, Caspase-Glo 3/7 luminescence, 3 h; percent of clofoctol response, vehicle zero; actives 0.066% (n = 330,000);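 active = over half of replicate activation scores above 10%, or exactly half above 10 with the replicate mean above 10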
NLRP3 yeast inh – blocks the NALP3 inflammasome reconstituted in yeast | Yeast reconstituted NLRP3/ASC/caspase-1, beta-gal luminescence, 24 h | inhibition, % at 10 µM | actives 0.39% (n = 330,000);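 active = inhibition of 50% or more; inactive = inhibition below 50%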;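 also: plate controls were induced DMSO wells for no effect and uninduced yeast grown without galactose for full effect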
* marks the source's active call; other numbers are inactive results. Shown are actives, neighbours in structure and some others; about 3% of the full set was active somewhere.

How did Cc1c(C(=O)OCC(=O)c2ccc3c(c2)OCCO3)oc2ccccc12 do in these assays?
CHT allo act: inactive; Mot1-301 SUMO: 312*; CHT block: inactive; NALP1 yeast inh: -4; A1 inh: -7; NLRP3 yeast inh: 23

How did CC(=O)N(Cc1c(C)nn(-c2ccccc2)c1Cl)c1ccc(Cl)cc1 do in these assays?
CHT allo act: inactive; Mot1-301 SUMO: 22; CHT block: inactive; NALP1 yeast inh: -11; A1 inh: 1; NLRP3 yeast inh: -5

What do the screens show for `COc1ccccc1CNC(=O)C1CCC(CNS(=O)(=O)c2ccc(F)cc2)CC1` (centres undefined)?
CHT allo act: inactive; Mot1-301 SUMO: 412; CHT block: inactive; NALP1 yeast inh: -4; A1 inh: -1; NLRP3 yeast inh: 2

How did CCCN(CCC)CCCNC(=S)Nc1ccc2nc(N3CCCC3)cc(C)c2c1 do in these assays?
CHT allo act: inactive; Mot1-301 SUMO: -12; CHT block: -9.5*; NALP1 yeast inh: 20; A1 inh: 1; NLRP3 yeast inh: 17

What do the screens show for `O=C(Nc1nc(-c2ccccn2)cs1)c1ccc(Cl)s1`?
CHT allo act: inactive; Mot1-301 SUMO: 42; CHT block: inactive; NALP1 yeast inh: 98*; A1 inh: -1; NLRP3 yeast inh: -1

How did COc1ccccc1N1CCN(CCOc2c(OC)cccc2OC)CC1 do in these assays?
CHT allo act: inactive; Mot1-301 SUMO: 3; CHT block: inactive; NALP1 yeast inh: 28*; A1 inh: 0; NLRP3 yeast inh: 8

What do the screens show for `COc1ccc(Br)cc1CSC(=N)N`?
CHT allo act: inactive; Mot1-301 SUMO: -15; CHT block: inactive; NALP1 yeast inh: 7; A1 inh: 0; NLRP3 yeast inh: -12

Results for Cc1n[nH]c(=O)c2c(NC(=O)CSc3ccc(Br)cc3)oc(C)c12 ?
CHT allo act: inactive; Mot1-301 SUMO: 6; CHT block: inactive; A1 inh: 0; NLRP3 yeast inh: 18

What do the screens show for `Cc1ccc(S(=O)(=O)NCCc2cn3nc(C)c(C)nc3n2)cc1C`?
CHT allo act: inactive; Mot1-301 SUMO: 267*; CHT block: inactive; NALP1 yeast inh: 3; A1 inh: 0; NLRP3 yeast inh: 10

How did CN(CC(=O)NCc1cccnc1)S(=O)(=O)c1ccc2c(c1)c(=O)n(C)c(=O)n2C do in these assays?
CHT allo act: inactive; Mot1-301 SUMO: -18; CHT block: inactive; NALP1 yeast inh: 44*; A1 inh: 0; NLRP3 yeast inh: 11

What do the screens show for `COc1ccc(C(=O)NCCCN2CCN(CCCNC(=O)c3ccc(OC)c(OC)c3)CC2)cc1OC`?
NLRP3 yeast inh: 25

How did Cc1cccc(-n2nnc(C(=O)NCc3ccccc3Cl)c2N)c1 do in these assays?
CHT allo act: inactive; Mot1-301 SUMO: -12; CHT block: inactive; NALP1 yeast inh: 27*; A1 inh: 1; NLRP3 yeast inh: 17

What do the screens show for `O=C(NCc1ccco1)c1ccc(Oc2ccccc2)cc1`?
CHT allo act: inactive; CHT block: inactive; NALP1 yeast inh: 40*; A1 inh: -1; NLRP3 yeast inh: 35

How did O=C(c1nc2n(n1)C(c1ccc(Cl)cc1)C=C(c1ccccc1)N2)N1CCOCC1 (centres undefined) do in these assays?
CHT allo act: inactive; Mot1-301 SUMO: 2; CHT block: inactive; NALP1 yeast inh: 31*; A1 inh: 1; NLRP3 yeast inh: -23

How did Cc1[nH]n(-c2ccccc2)c(=O)c1C(C[N+](=O)[O-])c1ccc(Cl)cc1 (centres undefined) do in these assays?
CHT allo act: inactive; CHT block: inactive; NALP1 yeast inh: 108*; A1 inh: 0; NLRP3 yeast inh: 17

How did O=C(CSC1=NC(=O)C(Cc2ccccc2)C(=O)N1)Nc1ncc(Br)cc1Br (centres undefined) do in these assays?
CHT allo act: inactive; Mot1-301 SUMO: 327*; CHT block: inactive; NALP1 yeast inh: -1; A1 inh: -1; NLRP3 yeast inh: 13
